In ChEMBL document CHEMBL4513216, “Probing the Open Global Health Chemical Diversity Library for Multistage-Active Starting Points for Next-Generation Antimalarials” (ACS Infect Dis, 2020):
The campaign covered roughly 69,000 compounds. About 8,600 (12%) showed an effect of 50% or more. This excerpt belongs to a sample that is enriched for strong results.

System: Plasmodium berghei
Assay: Screen against P. berghei liver stage (PbLuc), transformed with Luciferase, at 10uM
Format: functional, HepG2
Conditions: tested at 10 uM

SMILES	INHIBITION [%]
NC(=O)c1nc2c(s1)CCN(Cc1ccccc1)CC2	12.1
CC(C)NC(=O)CN1CCCNCC1	3.77
CCN(CC)C(=O)CN1CCc2nc(C3CCNCC3)nc(NC)c2C1	23.9
CCc1noc(CS(=O)(=O)C/C=C/c2ccccc2)n1	12.4
Cc1ccc(NC(=O)NCC2(N3CCOCC3)CCSC2)c(C)c1 (centres undefined)	74.2
CCOC(=O)CNC(=O)NCc1cc(C)n(-c2ccc(OC)cc2)c1C	21.7
Cc1ccc(CN2CCN(c3cncc(N(C)C)n3)CC2=O)cc1C	56.3
Cc1nc(NCc2nncn2C2CC2)c2c(CC(C)C)csc2n1	45.4
CC1CCN(C(CNC(=O)CCn2cccn2)c2cccs2)CC1 (centres undefined)	40.7
Cc1noc(C2CCCN(C(=O)c3cc(Cl)c(Cl)n3C)C2)n1 (centres undefined)	51.4
CC(C)C[C@@H](CO)n1cc(-c2cncnc2)nn1	28.4
CCc1noc(C2CCCCN2C(=O)c2cc(C)oc2C)n1 (centres undefined)	78.1
O=C(NCCc1ccc(Cl)s1)NCc1nnc2n1CCCC2	21
CNc1cc(C)nc(C2COCCN2CCc2ccccc2)n1 (centres undefined)	-2.9
c1ccc2sc(N3CCOC(Cn4cccn4)C3)nc2c1 (centres undefined)	26.3
COc1cc(C2(C(=O)N3CCCC(n4cncn4)C3)CC2)ccc1C (centres undefined)	-7.81
CN(Cc1ccc2c(c1)OCO2)Cc1nc(Cc2ccccc2)no1	9.56
Cc1nc(C)n(C2CCCN(C(=O)c3ccc(F)c(F)c3)C2)n1 (centres undefined)	6.333
Cn1ccc(C(=O)N2CCc3[nH]nc(Nc4ccccc4)c3C2)n1	17.04
Cc1ccccc1C(NC(=O)CNC(=O)c1ccoc1C)C(C)C (centres undefined)	-68.2
O=C(COc1cccc2c1CCC2=O)NCCOc1ccccc1	41.8
Cc1cnc(N2CC[C@H]3[C@@H]2CCC(=O)N3c2ccccc2)nc1	2.7
Cc1cc(C(=O)N2CCCC(n3ccnc3C)C2)c(C)s1 (centres undefined)	18.2
CCN(C(=O)Cc1ccc(NCc2ncc[nH]2)cc1)c1ccccc1	22.2
OCC1CCCN1c1cc(NCCc2ccccn2)ncn1 (centres undefined)	64.1
COc1ccc2c(ccn2CCC(=O)Nc2n[nH]c(CC(C)C)n2)c1	46.7
CCc1nc(C2CCCN2C(=O)c2ccc3c(c2)COC3)no1 (centres undefined)	33.8
O=S(=O)(CC1CCCO1)Nc1cc(Cl)ccc1-n1cccn1 (centres undefined)	-15.5
Cc1ccc(S(=O)(=O)c2ncccc2CN2CCCCC2)cc1	45.2
